These results are taken from PubChem BioAssay (NCI).

Holding throughout (experiment): NCI-60 one-dose screen, 48 h (100 = growth as untreated, 0 = no growth, -100 = all killed)
Common to all, as to conditions: 10 µM unless noted

For assay [1], the system named is HCT-15 colon.
In assay [2] the test system is HT29 colon.
For assay [3], the system named is SNB-19 CNS.
In assay [4] the test system is U251 CNS.
For assay [5], the system named is PC-3 prostate.
The test system of assay [6] is SK-MEL-5 melanoma.
The subject of assay [7] is UACC-62 melanoma.
The subject of assay [8] is LOX IMVI melanoma.
The subject of assay [9] is SK-MEL-28 melanoma.
For assay [10], the system named is SK-MEL-2 melanoma.
Assay [11] deals with EKVX NSCLC.
Assay [12] deals with SN12C renal.
The subject of assay [13] is UO-31 renal.
Assay [14] concerns TK-10 renal.
For assay [15], the system named is ACHN renal.
Assay [16] deals with CAKI-1 renal.
The subject of assay [17] is A498 renal.
For assay [18], the system named is CCRF-CEM leukemia.
For assay [19], the system named is MOLT-4 leukemia.

This is part of a sample that, as a whole, favours compounds with a hit. Of some 83,000 tested, about 20% had one in any assay.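 The test compound was applied at a single concentration to cells in 96-well plates for 48 hours, and percent growth was recorded.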 Values without a mark were called inactive. Activity calls are given as the source filed them. The calls were made as follows: active = growth percent below 10; inactive = the rest.

As for `S=c1[nH]nc(-c2cc3ccc2CCc2ccc(cc2)CC3)n1C1CC1`, the growth is 96.6% in assay [1]; 95.7% in [2]; 95.5% in assay [3]; 97.4% in [4]; 95.8% in [5]; 95.7% in [6]. The growth was 80.2% in [7]; 95% in assay [8]; 102% in assay [9]; 110% in [10]; 88.9% in [11]; 94.8% in [12]. For the same compound, the growth in [13] is 88.8%; in assay [14], 143%; in assay [15], 102%; in assay [16], 98.6%; in [17], 97.8%; in assay [18], 104%. Besides, the growth in assay [19] was 105%.

As to `COc1ccc(Nc2[nH]n3c(=O)cc(-c4ccccc4)nc3c2C(=O)Nc2ccc(C)cc2)c(OC)c1`, the growth was 89.6% in assay [1]; 112% in [2]; 56.3% in assay [3]; 60.3% in assay [4]; 76.9% in assay [5]; 98.4% in assay [6]. Also, the growth is 64% in assay [7]; 87% in assay [8]; 95% in assay [9]; 103% in assay [10]; 89.8% in [11]; 85.9% in assay [12]. The growth is 74.7% in assay [13]; 108% in assay [14]; 88.5% in assay [15]; 90.4% in assay [16]; 108% in assay [17]; 66.5% in assay [18]. Also, the growth in assay [19] is 69.4%.

For the compound `COc1ccc(-n2c(-c3ccccc3)c(-c3ccccc3)c3c(SCC(=O)N/N=C/c4ccc(Cl)cc4)ncnc32)cc1`, the growth in assay [1] was 105%; in [2] it was 94.4%; in assay [3], 100%; in assay [4], 91.6%; in [5] it was 83.3%; in assay [6] it was 86.9%. In addition, the growth was 86.7% in [7]; 88.4% in assay [8]; 104% in [9]; 107% in [10]; 87% in assay [11]; 99% in assay [12]. For the same compound, the growth in assay [13] was 74.5%; in assay [14], 108%; in assay [15], 101%; in [16] it was 87.9%; in [17], 75.6%; in assay [18], 93.4%. The growth in assay [19] was 97%.

Consider `COc1ccc(C2C(C#N)=C(N)Oc3c2ccc2ccccc32)cc1` (stereo unspecified), for which the growth was 28.3% in assay [1]; 34.1% in assay [2]; 46.7% in [3]; 35.4% in assay [4]; 39.9% in assay [5]; 31.2% in assay [6]. Further, the growth was 23.6% in assay [7]; 27.1% in assay [8]; 52.2% in assay [9]; 24.8% in [10]; 73.8% in assay [11]; 51.5% in [12]. In addition, the growth was 38.8% in assay [13]; 81% in [14]; 52.5% in [15]; 30.8% in [16]; 0% (active) in assay [17]; 24.2% in [18]. Moreover, the growth in assay [19] was 31.7%.

For the compound `O=C(NNC(=S)Nc1ccccc1)c1cc2ccc1CCc1ccc(cc1)CC2`, the growth in assay [1] was 40.2%; in [2], 76.1%; in assay [3], 56.9%; in assay [4], 49.3%; in assay [5] it was 57.8%; in [6] it was 43.8%. Besides, the growth in assay [7] is 55.9%; in assay [8], 59.4%; in assay [9] it was 73.5%; in [10] it was 74.5%; in assay [11] it was 76.3%; in [12] it was 58.3%. The growth was 82.2% in assay [13]; 99.6% in [14]; 61.4% in [15]; 63.8% in assay [16]; 61% in assay [17]; 33.8% in [18]. Besides, the growth in [19] is 57%.

Regarding `COC(=O)c1nc(-c2ccccc2)oc1S(=O)(=O)N1CCN(c2cccc(Cl)c2)CC1`, the growth in assay [1] is 65.5%; in assay [2], 50.8%; in assay [3], 63.6%; in assay [4], 72.2%; in assay [5], 82%; in assay [6], 99.3%. For the same compound, the growth was 79.7% in assay [7]; 44.3% in assay [8]; 88.3% in assay [9]; 90% in assay [10]; 93.4% in assay [11]; 74.5% in assay [12]. Moreover, the growth was 62.9% in [13]; 89.4% in assay [14]; 84.8% in [15]; 32.6% in assay [16]; 111% in assay [17]; 4.91% (active) in [18]. Besides, in assay [19], the growth was 39.3%.

For the compound `O=C(Nc1ccc(NCCN2CCOCC2)nc1)c1ccc([N+](=O)[O-])cc1`, the growth is 105% in [1]; 101% in assay [2]; 106% in assay [3]; 102% in assay [4]; 98.5% in assay [5]; 98.7% in assay [6]. Moreover, the growth in assay [7] is 94.6%; in [8] it was 102%; in assay [9], 115%; in [10] it was 108%; in assay [11] it was 87.2%; in assay [12], 107%. Also, the growth in assay [13] was 96.2%; in assay [14] it was 114%; in [15], 109%; in assay [16], 99%; in [17], 92.5%; in assay [18], 101%. In [19], the growth was 118%.

For the compound `COc1cc(/C=N\NC(=O)CN2CCN(c3cc4c(cc3F)c(=O)c(C(=O)N/N=C/c3cc(OC)c(OC)c(OC)c3)cn4C3CC3)CC2)cc(OC)c1OC`, the growth in [1] was 101%; in assay [2] it was 4.47% (active); in assay [3] it was 19.1%; in assay [4] it was 2.13% (active); in [5], -19.8% (active); in assay [6], -15.4% (active). Besides, the growth in assay [7] was -34.7% (active); in assay [8], -67.1% (active); in assay [9], -11.6% (active); in assay [10], -26.2% (active); in assay [11], 55.2%; in [12], -25.8% (active). The growth in [13] was 71.8%; in [14], 64.2%; in assay [15] it was 93.7%; in assay [16] it was 77.7%; in assay [17], 46.6%; in [18] it was 4.32% (active). Moreover, the growth in assay [19] was 0.748% (active).

For `COc1ccc(-n2c(=O)sc3c(Cl)nc(C)nc32)c(OC)c1`, the growth in assay [1] was 61.3%; in [2], 74.1%; in [3], 49.6%; in assay [4], 51.6%; in [5] it was 85.2%; in assay [6], 98.1%. Also, the growth in assay [7] is 78.4%; in assay [8] it was 29.1%; in assay [9], 83.3%; in assay [10] it was 99.4%; in assay [11] it was 75.9%; in assay [12], 81%. Also, the growth was -23.2% (active) in assay [13]; 115% in [14]; 95.6% in assay [15]; -58.1% (active) in assay [16]; 91.1% in [17]; 78.2% in assay [19].

Take `Clc1cc2c(nn1)Nc1ccccc1S2`: the growth is 101% in assay [1]; 102% in assay [2]; 88.5% in assay [3]; 97.3% in assay [4]; 92.4% in assay [5]; 95% in assay [6]. Further, the growth in assay [7] is 95.2%; in assay [8], 98.6%; in assay [9] it was 109%; in assay [10] it was -4.79% (active); in [11], 52.3%; in [12], 97.1%. The growth in [13] was 106%; in assay [14], 129%; in assay [15], 99.1%; in assay [17] it was 89.1%; in assay [18], 93.7%.

On to `COc1ccc(C2C=C(c3ccc(N)cc3)N=C3SC=CN32)cc1OC` (stereo unspecified), for which the growth was 101% in assay [1]; 103% in assay [2]; 102% in [3]; 98.5% in assay [4]; 91.4% in [5]; 103% in [6]. The growth was 112% in [7]; 105% in assay [8]; 113% in assay [9]; 108% in assay [10]; 105% in assay [12]; 82.2% in assay [13]. The growth was 98.1% in assay [14]; 99.9% in assay [15]; 101% in assay [16]; 108% in assay [17]; 97.7% in assay [18]; 90.6% in [19].

With `Cc1ccc(/C=C2\CN(C(=O)CCN3CCC(=NO)CC3)C/C(=C\c3ccc(C)cc3)C2=O)cc1`, the growth in [1] is -27.9% (active); in assay [2], -42.8% (active); in assay [3], 7.61% (active); in assay [4] it was -49.6% (active); in [5], 11.7%; in assay [6], -23.6% (active). Besides, the growth in [7] is -50.8% (active); in assay [8] it was -89.7% (active); in [9], -17.5% (active); in assay [10], 91.5%; in [11] it was 8.39% (active); in assay [12], -34.4% (active). Also, the growth was -86% (active) in assay [13]; 20.2% in assay [14]; -38.8% (active) in assay [15]; 46.6% in [17]; 1.97% (active) in [18]; 3.31% (active) in assay [19].

As to `CCOC(=O)c1ccc(NC(=O)N2CC(C)OC(C)C2)cc1` (stereo unspecified), the growth in [1] is 96.2%; in assay [2], 101%; in [3], 93.2%; in assay [4] it was 97.4%; in assay [5], 103%; in assay [6] it was 99.7%. The growth in assay [7] is 87.6%; in assay [8], 96%; in assay [9] it was 98.5%; in assay [10], 113%; in assay [11], 108%; in assay [12], 97.4%. Also, the growth is 4.84% (active) in assay [13]; 125% in assay [14]; 96.7% in [15]; 80.6% in assay [17]; 102% in [18]; 99.9% in [19].
